# tim23-1 inh: growth inhibitors of tim23-1 mutant yeast; S. cerevisiae tim23-1 growth, BacTiter-Glo luminescence, 24 h; inhibition, % at 20 µM; 330,000 compounds, 1.3% hits;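 active = growth inhibition of the mutant yeast at or above 50%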;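 also: temperature-sensitive mutant grown at 25 °C; plate controls were DMSO-treated mutant yeast for no effect and medium wells lacking yeast for full effect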
# tim10-1 inh: inhibits growth of tim10-1 mutant yeast | S. cerevisiae tim10-1 ts strain growth, BacTiter-Glo, 24 h | inhibition, % at 20 µM | 330,000 compounds, 2.2% hits | AID 463190;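 active = inhibition of at least 40%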;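 also: mutant grown at 25 °C; 0% = DMSO wells with yeast and 100% = wells holding no yeast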
# NALP3 yeast inh: inhibitors of NALP3 inflammasome in yeast; Yeast reconstituted NLRP3/ASC/caspase-1, beta-gal luminescence, 24 h; inhibition, % at 10 µM; 330,000 compounds, 0.39% hits; AID 2825;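 active = inhibition of 50% or more; inactive = inhibition below 50%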;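 also: plate controls were induced DMSO wells for no effect and uninduced yeast grown without galactose for full effect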
# NALP1 yeast inh: blocks the NALP1 inflammasome reconstituted in yeast | S. cerevisiae NALP1/ASC/caspase-1 growth, X-gal OD620, 72 h | inhibition, % at 10 µM | 280,000 compounds, 0.61% hits; in the data active = inhibition mostly above about 24%, no sharp cut-off; inactive = mostly below about 32%
# PfHsp90 set2: growth inhibition of yeast expressing Plasmodium Hsp90; S. cerevisiae expressing PfHsp90, BacTiter-Glo ATP, 48 h; yeast lacking PDR1 and PDR3 efflux regulators; inhibition, % at 9.4 µM; 310,000 compounds, 0.32% hits; AID 504621;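 active = every replicate shows inhibition above about 80%, whatever the replicate mean, limit read from the data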;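 also: 0% = DMSO neutral controls and 100% = 20 µM radicicol positive controls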
# TIM10 inh: growth inhibitors of TIM10 yeast strain; S. cerevisiae TIM10 strain growth, BacTiter-Glo luminescence, 24 h; inhibition, % at 10 µM; 330,000 compounds, 1.4% hits;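 active = inhibition of 40% or more at the single tested concentration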;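 also: wild-type TIM10 isogenic control strain grown at permissive 25 °C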
# tim10-1 conf: tim10-1 yeast growth inhibition, confirmed; shares compounds with tim10-1 inh; S. cerevisiae tim10-1 ts strain growth, BacTiter-Glo, 24 h; inhibition, % at 20 µM; 7,400 compounds, 56% hits; AID 463213;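 active = inhibition of yeast growth at or above a set limit in either of two repeat tests at 20 µM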;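 also: tim10-1 mutant grown at permissive 25 °C to find synthetic lethal compounds; 0% = DMSO yeast wells and 100% = medium wells without yeast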
# tim10 confirm: confirmation of TIM10 yeast growth inhibitors. shares compounds with TIM10 inh. S. cerevisiae tim10 strain growth, BacTiter-Glo luminescence, 24 h. inhibition, % at 10 µM. 4,600 compounds, 63% hits. AID 463215;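 active = inhibition of yeast growth at or above a set limit in either of two replicates at 10 µM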;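 also: this counterscreen used the strain with wild-type TIM10; 0% = yeast with DMSO and 100% = medium wells lacking yeast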
# tim23-1 confirm: tim23-1 yeast growth inhibition, confirmed; S. cerevisiae tim23-1 growth, BacTiter-Glo luminescence, 24 h; 4,400 compounds, 83% hits; inhibition, % at 20 µM; shares compounds with tim23-1 inh;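 active = inhibition above about 39% in either of two replicate wells at 20 µM, limit read from the data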;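 also: temperature-sensitive tim23-1 mutant grown at 25 °C; 0% = DMSO wells with yeast and 100% = medium wells without yeast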
# The depositor's hits bear a star; x = no result given. Shown are actives, neighbours in structure and some others; about 4.2% of the full set was active somewhere.
SMILES,tim23-1 inh,tim10-1 inh,NALP3 yeast inh,NALP1 yeast inh,PfHsp90 set2,TIM10 inh,tim10-1 conf,tim10 confirm,tim23-1 confirm
O=c1nc2s/c(=C\c3ccco3)c(=O)n2nc1Cc1ccc(F)cc1,53*,71*,11,-14,0,78*,76*,80*,-8
COc1ccc(/C=C2\SC(=O)NC2=S)cc1OC,52*,41*,20,0,-68,33,37*,x,48*
CC1=NN(c2nc(-c3ccccc3)cs2)C(=O)C1,-39,26,6,-11,-27,25,x,x,x
CCc1nc2cccnc2n1-c1ccc(CC(=O)NC(C)CC)cc1 (stereo not given),-1,-7,10,6,22,-3,x,x,x
O=[N+]([O-])c1c(C(Cl)Cl)nn(-c2ccccc2)c1N1CCCC1,61*,61*,7,-29,-4,20,61*,x,58*
C=C(Br)CN1[C@@H](Cc2ccccc2)[C@H](O)[C@@]23C=C[C@@H](C[C@@H]2S1(=O)=O)O3,10,-5,19,x,21,-1,x,x,x
Cc1ccc(-c2cc(-c3ccccc3[N+](=O)[O-])[nH]n2)c(O)c1,60*,52*,10,3,-9,44*,42*,31*,66*
O=C(Nc1ccccc1N1CCCCC1)c1ccc(-c2ccc(Cl)cc2)o1,5,28,-1,39,-7,6,x,x,x
COc1ccc(C(=O)COc2cccc(NC(=O)c3ccco3)c2)cc1,33,24,23,-3,1,37,x,x,x
O=C(CCCSc1nc2ccccc2[nH]1)Nc1nnc(C2CC2)s1,21,6,1,-10,-4,10,x,x,x
Cc1ccc(C(C[N+](=O)[O-])n2nc(C)cc2C)cc1 (stereo not given),80*,53*,32,11,8,23,36*,x,73*
C=CCNC(=O)c1cc2sccc2n1C,-4,-13,8,x,-4,-23,x,x,x
COc1ccc(Cn2c(-c3ccc(OC)cc3)nc3ccccc32)cc1,41,36,24,31,23,17,x,x,x
CCc1ccc(N2CC(C)Cn3c2nc2c3c(=O)[nH]c(=O)n2C)cc1 (stereo not given),9,16,11,0,1,15,x,x,x
O=c1oc(-c2ccco2)nc2c1cnn2-c1ccccc1,64*,48*,19,16,0,28,35*,x,67*
Cc1cccc(NC(=O)/C(C#N)=C\c2cccnc2)c1,79*,67*,21,47,-7,66*,56*,59*,78*
CC1=NN(C(N)=S)C(=O)C1N=Nc1ccc(Cl)cc1Cl (stereo not given),64*,57*,39,17,-22,46*,56*,58*,73*
Cc1cccc(CN2CCc3c([nH]c4ccccc34)C2)c1,22,33,-4,18,-5,29,x,x,x
O=C1c2ccccc2C(=O)C2OC12 (stereo not given),79*,59*,-25,11,x,34,38*,x,74*
Cn1cnnc1SCC(=O)Nc1ccc(F)cc1,-5,13,3,11,4,-3,x,x,x
CC1CCCCC1NC(=O)CNC(=O)c1ccco1 (stereo not given),-2,-16,13,x,-7,-4,x,x,x
COC(=O)c1ccccc1S(=O)c1snnc1C (stereo not given),-12,-10,-3,-1,9,-6,x,x,x
O=c1c2c([N+](=O)[O-])cc([N+](=O)[O-])cc2sn1-c1ccc(Br)cc1,54*,85*,14,26,-8,19,93*,x,70*
CCCn1c2ccccc2c2cnn(CC(=O)N3CCN(C4CCCCC4)CC3)c(=O)c21,33,33,9,18,-17,24,x,x,x
CCOC(=O)Oc1ccc2c(=O)c(Oc3cccc(C)c3)coc2c1,55*,56*,-28,-8,x,41*,48*,41*,59*
SMILES,tim23-1 inh,tim10-1 inh,NALP3 yeast inh,NALP1 yeast inh,PfHsp90 set2,TIM10 inh,tim10-1 conf,tim10 confirm,tim23-1 confirm
CN(C)S(=O)(=O)c1ccc(C(=O)NCC(=O)N/N=C/c2ccccc2Cl)cc1,9,9,11,25,3,15,x,x,x
COc1cc(NC(=O)c2ccc([N+](=O)[O-])o2)ccc1NC(=O)c1cccs1,59*,46*,25,12,-50,32,39*,x,-14
Cc1ccc(COc2ccsc2-c2n[nH]c(=S)n2C)cc1,29,40,-3,4,13,30,x,x,x
O=C(ONC1=NCCCCC1)c1ccc(Cl)cc1,61*,52*,27,23,62,87*,38*,84*,41*
CCC(C)Sc1ccc(-c2nc3cnccn3c2NC2CCCCC2)cc1 (stereo not given),25,22,21,x,12,16,x,x,x
Oc1c(Br)cc(Br)cc1C=Nc1cccnc1,79*,57*,24,45*,101*,67*,42*,48*,90*
COc1ccccc1C/C(N)=N/OC(=O)c1cccs1,77*,64*,2,9,-9,59*,53*,61*,64*
Cc1cccc2nc(CSc3nc4ccccc4o3)cn12,37,29,38,25,28,17,x,x,x
CCSc1nc2ccccc2n1C(=O)/C=C/c1ccc(OC)c(OC)c1,51*,58*,23,34,14,39,44*,x,54*
COc1ccccc1OCC(=O)N(Cc1nc(-c2ccccc2)no1)C1CCCCC1,52*,42*,33,17,-2,27,31*,x,51*
O=c1[nH][nH]c(-c2ccccc2O)c1C(C[N+](=O)[O-])c1ccc(Br)cc1 (stereo not given),62*,52*,33,102*,2,53*,44*,-22,65*
COc1ccc(Cl)cc1N(CC(=O)NC(C(C)C)C(C)C)S(C)(=O)=O,7,7,-1,21,-6,-2,x,x,x
NNC(=O)c1cccc(COc2cccc(Br)c2)c1,51*,45*,7,1,22,36,29,x,18
O=C(NC(=S)NC1CCCCC1)c1ccc(F)cc1,69*,42*,18,16,2,34,32*,x,56*
O=C(NC(=S)Nc1ccccc1N1CCCCC1)c1ccco1,54*,49*,-43,0,-11,52*,37*,-18,51*
Cc1cnc(NC(=O)C2(c3ccccc3)CC2)s1,x,x,x,-6,6,x,x,x,x
